The values that follow come from paper doi:10.1101/2025.02.07.636106.

Sequence of EEA1 (Q15075 whole entry): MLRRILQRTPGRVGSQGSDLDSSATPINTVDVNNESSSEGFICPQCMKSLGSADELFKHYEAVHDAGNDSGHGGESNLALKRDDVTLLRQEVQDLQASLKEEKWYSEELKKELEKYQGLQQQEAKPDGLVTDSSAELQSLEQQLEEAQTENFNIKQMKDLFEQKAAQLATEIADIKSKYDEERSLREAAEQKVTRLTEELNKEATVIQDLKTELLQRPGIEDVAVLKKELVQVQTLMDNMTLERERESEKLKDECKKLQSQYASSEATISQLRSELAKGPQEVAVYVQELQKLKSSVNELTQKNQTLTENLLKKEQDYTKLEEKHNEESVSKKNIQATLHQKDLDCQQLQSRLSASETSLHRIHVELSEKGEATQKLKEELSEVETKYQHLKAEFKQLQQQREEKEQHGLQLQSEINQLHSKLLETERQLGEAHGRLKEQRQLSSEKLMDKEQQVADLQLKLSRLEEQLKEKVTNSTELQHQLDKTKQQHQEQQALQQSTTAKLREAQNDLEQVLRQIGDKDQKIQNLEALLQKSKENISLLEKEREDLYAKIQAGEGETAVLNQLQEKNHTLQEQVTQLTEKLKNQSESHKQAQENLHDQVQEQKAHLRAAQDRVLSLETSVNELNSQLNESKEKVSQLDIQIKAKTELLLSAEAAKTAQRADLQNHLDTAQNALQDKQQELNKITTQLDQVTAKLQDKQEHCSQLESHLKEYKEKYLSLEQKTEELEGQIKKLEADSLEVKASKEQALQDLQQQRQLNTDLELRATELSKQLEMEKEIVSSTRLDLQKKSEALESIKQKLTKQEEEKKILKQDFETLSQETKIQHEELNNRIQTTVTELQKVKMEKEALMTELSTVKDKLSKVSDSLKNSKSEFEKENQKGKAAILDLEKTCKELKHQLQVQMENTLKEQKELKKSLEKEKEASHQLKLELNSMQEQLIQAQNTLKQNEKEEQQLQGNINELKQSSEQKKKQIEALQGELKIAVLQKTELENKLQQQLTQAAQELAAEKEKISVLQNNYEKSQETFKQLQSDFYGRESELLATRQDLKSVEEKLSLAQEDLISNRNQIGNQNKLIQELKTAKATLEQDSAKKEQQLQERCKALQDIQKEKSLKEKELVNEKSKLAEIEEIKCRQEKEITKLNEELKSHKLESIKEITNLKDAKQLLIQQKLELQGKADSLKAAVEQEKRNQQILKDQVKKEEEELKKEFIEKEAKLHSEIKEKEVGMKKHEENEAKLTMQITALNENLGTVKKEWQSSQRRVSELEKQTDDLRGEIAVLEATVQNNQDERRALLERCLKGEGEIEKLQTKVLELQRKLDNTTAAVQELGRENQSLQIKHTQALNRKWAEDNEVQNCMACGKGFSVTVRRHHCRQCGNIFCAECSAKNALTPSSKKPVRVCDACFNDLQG
Sequence of ZNF638, Q14966 (Q14966 whole entry): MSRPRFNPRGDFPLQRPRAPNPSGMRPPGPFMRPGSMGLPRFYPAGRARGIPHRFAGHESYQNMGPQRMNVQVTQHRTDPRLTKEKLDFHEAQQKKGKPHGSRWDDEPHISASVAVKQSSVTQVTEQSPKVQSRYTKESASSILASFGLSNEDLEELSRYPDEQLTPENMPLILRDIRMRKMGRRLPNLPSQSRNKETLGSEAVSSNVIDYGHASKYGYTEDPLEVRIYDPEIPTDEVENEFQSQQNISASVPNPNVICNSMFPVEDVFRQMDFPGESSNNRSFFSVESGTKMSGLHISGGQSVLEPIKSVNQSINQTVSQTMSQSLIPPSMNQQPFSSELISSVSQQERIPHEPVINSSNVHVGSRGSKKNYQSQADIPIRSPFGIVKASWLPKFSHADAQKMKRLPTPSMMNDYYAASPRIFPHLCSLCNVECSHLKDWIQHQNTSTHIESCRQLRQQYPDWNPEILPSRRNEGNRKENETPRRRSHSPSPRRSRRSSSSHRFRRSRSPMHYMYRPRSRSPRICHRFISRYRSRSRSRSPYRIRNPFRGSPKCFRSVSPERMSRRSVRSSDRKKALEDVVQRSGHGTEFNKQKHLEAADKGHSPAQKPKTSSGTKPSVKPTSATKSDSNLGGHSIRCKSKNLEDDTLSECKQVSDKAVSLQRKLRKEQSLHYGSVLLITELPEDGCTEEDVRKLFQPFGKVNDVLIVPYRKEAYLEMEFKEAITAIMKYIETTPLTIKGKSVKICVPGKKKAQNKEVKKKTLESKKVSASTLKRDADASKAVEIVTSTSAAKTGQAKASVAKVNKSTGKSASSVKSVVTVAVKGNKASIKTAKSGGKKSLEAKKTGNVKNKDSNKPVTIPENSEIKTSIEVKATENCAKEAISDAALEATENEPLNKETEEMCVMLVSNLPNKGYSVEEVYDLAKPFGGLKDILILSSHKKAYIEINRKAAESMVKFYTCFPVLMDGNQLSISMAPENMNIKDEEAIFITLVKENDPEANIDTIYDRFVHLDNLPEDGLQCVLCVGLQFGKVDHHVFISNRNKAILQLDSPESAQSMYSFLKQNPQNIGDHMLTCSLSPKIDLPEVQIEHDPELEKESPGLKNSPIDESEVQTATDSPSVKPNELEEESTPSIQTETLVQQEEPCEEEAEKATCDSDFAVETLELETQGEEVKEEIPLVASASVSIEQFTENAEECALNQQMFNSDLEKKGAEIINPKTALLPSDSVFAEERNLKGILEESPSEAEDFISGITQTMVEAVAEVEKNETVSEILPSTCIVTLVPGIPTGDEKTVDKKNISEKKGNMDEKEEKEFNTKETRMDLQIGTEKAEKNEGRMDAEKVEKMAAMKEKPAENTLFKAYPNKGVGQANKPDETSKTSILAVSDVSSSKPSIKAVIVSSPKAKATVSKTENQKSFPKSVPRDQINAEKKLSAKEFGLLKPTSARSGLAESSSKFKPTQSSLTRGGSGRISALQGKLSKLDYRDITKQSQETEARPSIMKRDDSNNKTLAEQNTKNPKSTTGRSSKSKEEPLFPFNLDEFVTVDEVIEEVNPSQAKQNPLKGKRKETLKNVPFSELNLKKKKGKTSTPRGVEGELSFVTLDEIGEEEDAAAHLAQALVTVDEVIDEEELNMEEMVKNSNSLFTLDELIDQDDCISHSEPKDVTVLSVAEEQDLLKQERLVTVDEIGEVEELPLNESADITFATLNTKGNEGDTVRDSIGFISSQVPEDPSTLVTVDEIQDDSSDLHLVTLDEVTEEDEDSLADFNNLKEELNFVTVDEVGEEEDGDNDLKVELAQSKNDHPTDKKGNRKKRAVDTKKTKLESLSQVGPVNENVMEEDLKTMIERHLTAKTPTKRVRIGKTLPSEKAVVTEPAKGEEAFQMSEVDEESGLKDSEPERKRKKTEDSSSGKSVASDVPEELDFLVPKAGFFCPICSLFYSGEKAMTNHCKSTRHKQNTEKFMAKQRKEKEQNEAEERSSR
Sequence of TPM4, P67936 (P67936 whole entry): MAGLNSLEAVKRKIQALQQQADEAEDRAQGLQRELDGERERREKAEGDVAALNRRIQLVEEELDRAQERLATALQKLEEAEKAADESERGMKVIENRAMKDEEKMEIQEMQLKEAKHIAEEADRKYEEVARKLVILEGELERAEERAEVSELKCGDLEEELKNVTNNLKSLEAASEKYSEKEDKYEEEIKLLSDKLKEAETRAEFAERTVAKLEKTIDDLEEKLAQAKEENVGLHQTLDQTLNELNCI
Sequence of ACADL, P28330 (P28330 whole entry): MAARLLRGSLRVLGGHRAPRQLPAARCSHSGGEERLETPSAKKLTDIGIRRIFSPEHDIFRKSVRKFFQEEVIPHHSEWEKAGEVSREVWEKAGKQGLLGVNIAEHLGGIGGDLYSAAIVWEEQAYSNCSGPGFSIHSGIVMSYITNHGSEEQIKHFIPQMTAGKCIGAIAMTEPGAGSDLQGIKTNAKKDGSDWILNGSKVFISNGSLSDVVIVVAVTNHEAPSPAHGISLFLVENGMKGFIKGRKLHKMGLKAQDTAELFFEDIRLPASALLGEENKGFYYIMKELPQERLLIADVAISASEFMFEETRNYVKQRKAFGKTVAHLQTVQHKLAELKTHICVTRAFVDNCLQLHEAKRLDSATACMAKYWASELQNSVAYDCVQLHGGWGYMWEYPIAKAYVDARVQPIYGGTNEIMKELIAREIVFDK
Sequence of RAB9A, P51151 (P51151 whole entry): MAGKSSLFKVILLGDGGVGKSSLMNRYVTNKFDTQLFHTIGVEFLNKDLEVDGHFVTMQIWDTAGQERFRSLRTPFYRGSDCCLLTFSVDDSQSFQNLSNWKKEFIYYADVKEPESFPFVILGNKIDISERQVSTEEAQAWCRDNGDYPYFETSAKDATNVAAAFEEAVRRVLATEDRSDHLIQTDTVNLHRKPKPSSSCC

The first test concerns the target EEA1 (UniProt Q15075). In words: cross-linking mass spectrometry. The following applies: DMTMM.
Consider NEB, P20929, for which the cross-linked residues entry is on record as “K8264 - E1248”.

ACADL, P28330: the cross-linked residues result is on record as “K92 - D1321”.

Turning to DMD, P11532, the cross-linked residues result was “E2453 - K227”.

Regarding ZNF638, Q14966, the cross-linked residues entry is reported as “K951 - E91”.

Staying with this test, now noted: DSSO.
Take DST, Q03001: the cross-linked residues entry is “K3770 - K995”.

As to RAB9A, P51151, the cross-linked residues entry was “K4 - K1340”.

Take ROCK2, O75116: the cross-linked residues entry is “K780 - K303”.

As for TPM4, P67936, the cross-linked residues result is recorded as “K215 - K370”.
